Results reported in PubChem BioAssay.

These molecules were tested against Torsin-1A (Homo sapiens) (UniProt O14656) (assay: TOR1A wild-type binding on microarray – cell lysate, small-molecule microarray, lysate, 635/667 nm, primary screen (AID 1149)). Conditions: COS7 hTOR1A-WT lysate, 635 nm fluorescence, higher = more signal.
Sequence of Torsin-1A (Homo sapiens) (O14656 whole entry, looked up): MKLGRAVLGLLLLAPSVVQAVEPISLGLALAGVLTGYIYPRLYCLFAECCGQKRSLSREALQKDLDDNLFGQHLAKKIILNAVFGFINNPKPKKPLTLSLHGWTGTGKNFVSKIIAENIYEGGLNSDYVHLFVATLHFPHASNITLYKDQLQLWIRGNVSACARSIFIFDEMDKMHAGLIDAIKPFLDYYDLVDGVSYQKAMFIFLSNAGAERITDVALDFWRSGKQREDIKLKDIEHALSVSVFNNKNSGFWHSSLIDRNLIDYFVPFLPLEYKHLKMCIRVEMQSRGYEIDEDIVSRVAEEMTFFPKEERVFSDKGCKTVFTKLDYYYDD

SMILES | composite z-score
COC(=O)[C@@]1(Cc2ccc(OC)cc2)[C@H]2c3cc(C(=O)N4CCCC4)n(CCc4ccc(O)c(O)c4)c3C[C@H]2CN1C(=O)c1ccccc1 | -0.252
CC(CO)N1C(=O)[C@@H]2C3C(=O)OCCC/C=C\[C@H]3OC23C=CCN(CCN2CCOCC2)C(=O)[C@@H]13 (stereo partly specified) | -0.951
CC1CC/C=C\[C@H]2OC34C=CCN(Cn5nnc6ccccc65)C(=O)[C@H]3N(CCCCCO)C(=O)[C@@H]4C2C(=O)O1 (stereo partly specified) | -2.12
COC(=O)C(CC#Cc1ccc2c(c1)[C@]1(C(=O)N2)[C@H](c2ccccc2OCCO)N2[C@H](c3ccccc3)[C@H](c3ccccc3)OC(=O)[C@H]2[C@@H]1C(N)=O)C(=O)OC | 0.412
COC(=O)[C@@]1(Cc2ccc(OC)cc2)[C@H]2c3cc(C(=O)N4CCCC4)n(CCSCCO)c3C[C@H]2CN1C(=O)c1ccccc1 | 0.396
C=CC[C@@]1(C(=O)N2CCCCC2)N=C(c2ccc(OCCCO)cc2)O[C@@H]1c1ccccc1CN=[N+]=[N-] | 0.342
CCOC(=O)C1=C[C@@H](C(C)C)N(S(=O)(=O)c2ccc(C)cc2)[C@H]1c1ccccc1F | 0.345
NC(=O)[C@@]1(Cc2ccccc2)N=C(c2ccc(OCCCO)cc2)O[C@H]1c1ccccc1 | 1.07
COc1cc2c(cc1O)C(c1cccs1)N(Cc1ccc([N+](=O)[O-])o1)CC2 (stereo unspecified) | 0.426
COCCCNC(=O)[C@@]1(Sc2ccc(C)cc2)CC(=O)N(Cc2ccccc2Cl)[C@@H]1c1ccc(CO)cc1 | 0.607
O=C1N(CCS(=O)(=O)c2ccccc2)c2ccccc2[C@@H]2OC(c3ccc(OCCCO)cc3)=N[C@]12Cc1ccccc1 | 0.422
[N-]=[N+]=Nc1ccccc1C[C@]1(C(=O)N2CCCCC2)COC(c2ccc(OCCCO)cc2)=N1 | 0.552
COc1ccc(CCNC(=O)[C@@]2(c3ccc([N+](=O)[O-])cc3)CC(=O)N(CC34CC5CC(CC(C5)C3)C4)[C@@H]2c2ccc(CO)cc2I)cc1 | 0.292
NCCCCCNC(=O)[C@H]1C[C@H]2C(=O)N3CCC[C@H]3C(=O)N2[C@H]1c1ccc(O)cc1 | 1.66
COCCCNC(=O)[C@@]1(CCS(=O)(=O)c2ccccc2)N=C(c2ccc(OCCCO)cc2)O[C@H]1c1ccccc1N=[N+]=[N-] | 0.765
COc1ccc([Si](C)(C)[C@@H]2[C@@H](CCn3cc(CCO)nn3)O[C@]3(C(=O)N(Cc4cccc(N5C(=O)c6cccc7cccc5c67)c4)c4ccccc43)[C@H]2C)cc1 | 0.119
O=C1OCCC/C=C\[C@H]2OC34C=CCN(c5ccc6ccccc6c5)C(=O)[C@H]3N(CCCCCO)C(=O)[C@@H]4C12 (stereo partly specified) | -2.04
CN1C(=O)C2C=CC(C(O)c3ccccc3)N(N3CCCCC3)C2C1=O (stereo unspecified) | 0.305

SMILES | composite z-score
C=C(C(=O)CC[C@H](OC(C)=O)c1ccccc1OCCO)C(C)C | 0.229
C=C(CCCC)C(=O)CC[C@@H](OC(C)=O)c1ccc(CO)o1 | -0.0372
CC(C)(C)OC(=O)CC[C@]1(C(=O)NCCN2CCOCC2)COC(c2ccc(OCCCO)cc2)=N1 | 0.717
C=CCOC(=O)[C@H]1[C@@H]2C(=O)O[C@@H](c3ccccc3)[C@@H](c3ccccc3)N2[C@@H](c2ccc(OCCOC(=O)[C@H]3C[C@H]4C(=O)N[C@@H](CCCCN(C)C)C(=O)N4[C@H]3c3cccc(OCCO)c3)cc2)[C@]12C(=O)Nc1ccc(I)cc12 | 0.166
[N-]=[N+]=Nc1ccccc1C[C@]1(C(=O)NCc2ccccc2)N=C(c2ccc(OCCCO)cc2)O[C@H]1c1ccccc1N=[N+]=[N-] | 0.109
CCOC(=O)C1=CC[C@@H](c2ccccc2)N(S(=O)(=O)c2ccc(C)cc2)[C@H]1c1ccc(CC)cc1 | 0.567
COCC(=C=CC[C@H](O)c1ccccc1OCCO)CCO | 0.871
COc1ccc(C(=O)Nc2ccc(CN3C(=O)[C@]4(O[C@H](CC(=O)N5CCC[C@H]5CO)[C@@H]([Si](C)(C)c5ccc(OC)cc5)[C@@H]4C)c4ccccc43)cc2)cc1 | 0.585
C=C(C)[C@@H]1CC=C(C(O)C2C=CC3C(=O)NC(=O)C3N2Nc2ccc(Cl)cc2Cl)CC1 (stereo partly specified) | -0.0124
O=C1O[C@@H](c2ccccc2)[C@@H](c2ccccc2)N2[C@@H](c3ccc(OCCO)cc3)[C@]3(C(=O)Nc4ccc(C#CCCO)cc43)[C@@H](C(=O)NC[C@H](O)c3ccccc3)[C@H]12 | 0.458
O=C1[C@H]2C=C(Br)[C@H](C[C@@H]2OCCCCCCO)[C@@]12CO2 | 0.36
C=CCNC(=O)[C@@H]1[C@H]2C(=O)O[C@H](c3ccccc3)[C@H](c3ccccc3)N2[C@H](c2ccc(OCCO)cc2)[C@@]12C(=O)N(C(=O)OCCOC)c1ccc(C#CCNC(N)=O)cc12 | 0.609
O=C1NC(=O)C2C1C=CC(C(O)c1ccc(I)cc1)N2Nc1ccccn1 (stereo unspecified) | 0.282
COc1cc2c(cc1OC)CN(C(=O)[C@H]1[C@@H]3C(=O)O[C@@H](c4ccccc4)[C@@H](c4ccccc4)N3[C@@H](c3ccccc3OCCO)[C@]13C(=O)Nc1ccc(C#CCCO)cc13)CC2 | -0.0954
C=CCC(OC(C)=O)[C@@H]1[C@@H](N(Cc2ccc(-c3cccc(C(F)(F)F)c3)o2)C(=O)c2cccc3ccccc23)c2cc(OCCCO)ccc2N1C(=O)Cc1ccc2ccccc2c1 (stereo partly specified) | 1.34
C=CCN1C(=O)[C@]2(O[C@H](CCO)[C@@H]([Si](C)(C)c3ccc(OC)cc3)[C@@H]2C)c2cc(N(C=O)c3ccccc3)ccc21 | -0.376
COC(=O)c1c2oc(c1C(=O)OC)C(=O)NC1(CCCCC1)c1cn(nn1)C[C@H](Cc1ccccc1)NC(=O)N[C@H](CO)CC2 | -0.299
CCN(CC)c1ccc(N2CC=CC34O[C@@H]5C=CCOC(=O)[C@@H]5[C@H]3C(=O)N(CCCCCCO)[C@@H]4C2=O)cc1 (stereo partly specified) | 0.914
